In PubChem BioAssay (Tox21):
Several values for one entry are separate records, joined by “and”; a condition that tells them apart may be missing. Identical values can stand only once. Results filed as inconclusive are left out. Activity calls are given as the source filed them. Unless noted, calls come from the whole dose curve; as a rule, active = well fitted curve in the direction sought with a large enough effect in the repeat runs; inconclusive = weak or mixed curves; inactive = no such curve, though single readings can be large; an effect the other way counts as inactive or inconclusive.

What was measured:
[1] = qHTS assay to identify small molecule agonists of the RXR signaling pathway - cell viability counter screen (AID 1159529); note: series mostly up to about 77 µM; nearly all actives have a fitted effect of over 50% in size
Summary of the method: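 Cell viability is measured by CellTiter-Glo luminescence, 30 min at room temperature, in wells already read for beta-lactamase. Engineered HEK 293T cells (RXR-alpha-UAS-bla) are dosed 16 hr at 37 C. Tetraoctyl ammonium bromide serves as positive control.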

[2] = qHTS assay to identify small molecule antagonists of the retinoic acid receptor (RAR) signaling pathway (AID 1159552; note: nearly all actives have a fitted effect of over 50% in size)
Summary of the method: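 Quantitative HTS in C3RL4 RARE-luciferase reporter cells. Compounds were added with 1 uM (final) retinol; luminescence was read after 6 hr.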

[3] = qHTS assay to identify small molecule agonists of the retinoic acid receptor (RAR) signaling pathway (AID 1159553); note: potency is the fitted concentration of half-maximal effect
Summary of the method: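 Cell line C3RL4, RARE luciferase reporter. Treatment: compounds in DMSO, 6 hr, 37 C, 5% CO2, after overnight plating. Detection: luminescence, 30 min RT after reagent.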

[4] = qHTS assay to identify small molecule antagonists of the estrogen related receptor (ERR) signaling pathway from Tox21 library - cell viability counter screen (AID 1224834); note: nearly all actives have a fitted effect of over 30% in size; note: potency is the fitted concentration of half-maximal effect
Summary of the method: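 Viability readout (CellTiter-Fluor fluorescence, 30 min at 37 C) multiplexed with the ERR assay; cells treated 17.5 h at 37 C with compounds delivered in DMSO.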

[5] = target: Luciferin 4-monooxygenase (Photinus pyralis) (UniProt P08659); experiment: qHTS assay to identify small molecule inhibitors of firefly luciferase (AID 1224835); note: nearly all actives have a fitted effect of over 25% in size; note: potency is the fitted concentration of half-maximal effect
Summary of the method: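 Inhibition of purified Photinus luciferase is measured by luminescence. Substrate levels (D-luciferin, ATP) sit at their KM values. Each compound is tested in a concentration series.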

[6] = qHTS assay to identify small molecule agonists of the constitutive androstane receptor (CAR) signaling pathway - cell viability counter screen (AID 1224836); note: nearly all actives have a fitted effect of over 45% in size; note: potency is the fitted concentration of half-maximal effect
Summary of the method: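 Counter screen multiplexed with the CAR reporter readout: HepG2 cells co-transfected with hCAR and the CYP2B6-2.2kb construct receive a 15-concentration compound series and 0.75 uM PK11195 (final), then CellTiter-Fluor fluorescence is read after 23 h.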

[7] = qHTS assay to identify small molecule antagonists of the constitutive androstane receptor (CAR) signaling pathway - cell viability counter screen (AID 1224837); note: nearly all actives have a fitted effect of over 45% in size; note: potency is the fitted concentration of half-maximal effect
Summary of the method: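 Fluorescence from CellTiter-Fluor served as the viability signal. Human hepatoma HepG2 cells stably bearing hCAR and CYP2B6-2.2kb received compound plus CITCO (50 nM final) for 23 hr.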

[8] = qHTS assay to identify small molecule antagonists of the estrogen related receptor signaling pathway with the pleiotropic PPARgamma coactivator (PGC) from Tox21 10K library - cell viability counter screen (AID 1224840; active = well fitted cell-killing curve with a large enough effect in the repeat runs, not every such curve was filed as active; note: nearly all actives have a fitted effect of over 40% in size)
Summary of the method: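 Compounds in DMSO, alongside positive and negative controls, were pinned onto PGC/ERR cells (2,000 per well). Exposure lasted 17.5 hours at 37 C, followed by a 30-minute CellTiter-Fluor incubation and fluorescence reading.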

[9] = target: Thyrotropin receptor (Homo sapiens) (UniProt P16473); experiment: qHTS assay to identify small molecule agonists of the thyroid stimulating hormone receptor (TSHR) signaling pathway (AID 1224843; calls by dose curve; note: nearly all actives have a fitted effect of over 45% in size)
Summary of the method: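 HEK293 cells stably bearing the thyrotropin receptor were plated at 800 cells/well and challenged with compound (30 min, RT). Accumulated cAMP was quantified via cAMP-d2 competing for cryptate-tagged antibody.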

[10] = qHTS assay to identify small molecule antagonists of the retinoid acid receptor (RAR) signaling pathway - cell viability counter screen (AID 1159551); note: nearly all actives have a fitted effect of over 35% in size
Summary of the method: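 Following overnight attachment, C3RL4 reporter cells received DMSO-dissolved compounds and then retinol (1 uM final). Six hours later at 37 C, ATP content was measured by CellTiter-Glo luminescence.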

[11] = target: Nuclear receptor subfamily 1 group I member 3 (Homo sapiens) (UniProt Q14994); experiment: qHTS assay to identify small molecule antagonists of the constitutive androstane receptor (CAR) signaling pathway (AID 1224838);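 note: HepG2 cells stably expressing hCAR with CYP2B6 luciferase reporter stimulated by CITCO; nearly all actives have a fitted effect of over 40% in size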
Summary of the method: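 Quantitative HTS in double-stable HepG2-CYP2B6-hCAR cells. After 4 h plating, cells get compound (15 concentrations) and CITCO at 50 nM final, incubate 24 h at 37 C, then ONE-Glo luminescence is read.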

[12] = target: Nuclear receptor subfamily 1 group I member 3 (Homo sapiens) (UniProt Q14994); experiment: qHTS assay to identify small molecule agonists of the constitutive androstane receptor (CAR) signaling pathway (AID 1224839); note: series mostly up to about 92 µM; nearly all actives have a fitted effect of over 15% in size
Summary of the method: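 A 15-concentration quantitative screen uses HepG2 cells co-transfected stably with human CAR and CYP2B6-2.2kb reporter. Treatment lasts 24 h with 0.75 uM PK11195 final present; ONE-Glo luminescence is the signal.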

[13] = qHTS assay to identify small molecule antagonists of the estrogen related receptor (ERR) signaling pathway - cell viability counter screen (AID 1224818);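 note: series mostly up to about 46 µM; viability measured after 17.5 h of compound exposure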
Summary of the method: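 Here, ERR cells are plated at 2,000 cells per well, allowed 6 h to attach, and treated with compounds in DMSO for 17.5 h at 37 C. CellTiter-Fluor is then added and fluorescence read after 30 min.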

[14] = qHTS assay to identify small molecule antagonists of the estrogen related receptor (ERR) signaling pathway (AID 1224819;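 note: luminescence from an ERR-driven luciferase reporter measured with One-Glo reagent; series mostly up to about 46 µM; nearly all actives have a fitted effect of over 50% in size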)
Summary of the method: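 LOPAC library screened for antagonism as reduced One-Glo luminescence in ERR reporter cells (2,000/well). Compounds were added after 6 h pre-incubation and left 18 h at 37C; reading followed a 30 min room-temperature reagent step.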

[15] = qHTS assay to identify small molecule agonists of the estrogen related receptor (ERR) signaling pathway (AID 1224820)
Summary of the method: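 Quantitative HTS of the LOPAC library used NTP ERR reporter cells treated 18 h at 37 C. Signal is luminescence after One-Glo addition and a 30 min room-temperature incubation.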

[16] = qHTS assay to identify small molecule antagonists of the estrogen related receptor signaling pathway with the pleiotropic PPARgamma coactivator (PGC) cell viability counter screen (AID 1224822;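 note: series mostly up to about 46 µM; viability read after 17.5 h compound exposure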)
Summary of the method: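 qHTS format, DMSO compound stocks pin-transferred onto PGC/ERR cells 6 h after plating; 17.5 h exposure at 37 C, then CellTiter-Fluor fluorescence.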

[17] = qHTS assay to identify small molecule antagonists of the estrogen related receptor signaling pathway with the pleiotropic PPARgamma coactivator (PGC) from Tox21 10K library (AID 1224841; call rule not given here; note: actives are mostly falling curves and most rising ones were filed inactive; nearly all actives have a fitted effect of over 50% in size; note: potency is the fitted concentration of half-maximal effect)
Summary of the method: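 Compound exposure ran 18 hours at 37 C in PGC/ERR cells (2,000/well) that had first rested 6 hours in a 37 C/5% CO2 incubator. Luciferase activity was then detected with One-Glo after a 30-minute room-temperature step.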

[18] = qHTS assay to identify small molecule agonists of the estrogen related receptor signaling pathway with the pleiotropic PPARgamma coactivator (PGC) from Tox21 10K library (AID 1224842); note: nearly all actives have a fitted effect of over 15% in size
Summary of the method: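 Luminescence from One-Glo (30 min, room temperature) measured after PGC/ERR cells had 18 h at 37 C with pinned compound (23 nL in DMSO). Cells had been seeded at 2,000 per well and pre-incubated 6 h.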

Measured: Potency

Luciferin 4-monooxygenase (Photinus pyralis), sequence (P08659 whole entry, looked up): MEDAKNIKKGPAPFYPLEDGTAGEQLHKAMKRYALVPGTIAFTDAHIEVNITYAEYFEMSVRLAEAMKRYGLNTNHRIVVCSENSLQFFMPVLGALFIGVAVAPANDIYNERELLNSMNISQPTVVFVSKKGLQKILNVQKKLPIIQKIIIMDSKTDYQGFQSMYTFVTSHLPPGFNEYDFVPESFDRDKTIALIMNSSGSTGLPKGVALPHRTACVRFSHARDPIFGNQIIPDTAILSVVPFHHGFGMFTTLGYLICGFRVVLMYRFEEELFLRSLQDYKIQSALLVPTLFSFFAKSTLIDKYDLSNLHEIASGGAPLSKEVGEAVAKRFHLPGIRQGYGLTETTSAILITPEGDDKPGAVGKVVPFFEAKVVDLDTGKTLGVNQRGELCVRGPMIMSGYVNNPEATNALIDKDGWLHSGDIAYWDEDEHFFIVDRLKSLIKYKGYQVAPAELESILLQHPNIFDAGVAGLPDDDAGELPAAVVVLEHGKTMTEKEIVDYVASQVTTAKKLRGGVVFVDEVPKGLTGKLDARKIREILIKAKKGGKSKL
Thyrotropin receptor (Homo sapiens), sequence (P16473 whole entry, looked up): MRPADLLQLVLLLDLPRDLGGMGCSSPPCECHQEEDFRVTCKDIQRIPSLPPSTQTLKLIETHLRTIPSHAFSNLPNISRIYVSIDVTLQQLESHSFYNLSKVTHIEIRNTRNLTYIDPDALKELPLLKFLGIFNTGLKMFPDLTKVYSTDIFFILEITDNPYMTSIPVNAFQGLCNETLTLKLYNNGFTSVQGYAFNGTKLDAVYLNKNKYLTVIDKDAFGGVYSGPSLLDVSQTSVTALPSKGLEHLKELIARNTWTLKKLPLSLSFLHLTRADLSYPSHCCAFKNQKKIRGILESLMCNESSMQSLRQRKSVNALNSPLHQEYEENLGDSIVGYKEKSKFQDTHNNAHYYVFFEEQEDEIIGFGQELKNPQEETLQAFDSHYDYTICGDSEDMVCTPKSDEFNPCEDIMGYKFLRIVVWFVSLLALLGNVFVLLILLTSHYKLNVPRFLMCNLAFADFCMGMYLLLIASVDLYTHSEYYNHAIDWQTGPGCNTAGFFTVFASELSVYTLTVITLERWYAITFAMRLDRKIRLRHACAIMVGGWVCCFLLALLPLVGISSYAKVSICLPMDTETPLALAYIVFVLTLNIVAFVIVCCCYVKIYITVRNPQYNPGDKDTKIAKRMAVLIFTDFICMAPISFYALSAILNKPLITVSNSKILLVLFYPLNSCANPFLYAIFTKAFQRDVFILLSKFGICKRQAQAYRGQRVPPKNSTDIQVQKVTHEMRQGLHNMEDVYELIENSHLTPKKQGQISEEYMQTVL
Nuclear receptor subfamily 1 group I member 3 (Homo sapiens), sequence (Q14994 whole entry, looked up): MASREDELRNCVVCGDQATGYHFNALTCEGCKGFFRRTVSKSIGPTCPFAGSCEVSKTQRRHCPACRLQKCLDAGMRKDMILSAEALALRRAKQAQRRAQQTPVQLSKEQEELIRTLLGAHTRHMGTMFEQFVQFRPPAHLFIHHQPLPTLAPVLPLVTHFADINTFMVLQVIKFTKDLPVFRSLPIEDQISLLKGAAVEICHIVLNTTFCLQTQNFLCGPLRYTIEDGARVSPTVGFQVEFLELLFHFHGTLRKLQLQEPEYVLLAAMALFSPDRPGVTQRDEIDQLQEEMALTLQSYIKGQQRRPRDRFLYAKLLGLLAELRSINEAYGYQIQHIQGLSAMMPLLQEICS

CN(C)N
inactive: [1] | [2] | [3] | [4] | [5] | [6] | [7] | [8] | [9]

C=CC(=O)NC(C)(C)CC(C)=O
inactive: [10] | [2] | [3] | [4] | [5] | [6] | [7] | [11] | [8]

CCCCCCCCCCCCCCCl
inactive: [1] | [2] | [3] | [4] | [5] | [6] | [7] | [11] | [8] | [9]

O=S(=O)(Cl)Cl
not listed: [10] | [13] | [14] | [15] | [16] | [17] | [18]
inactive: all other assays above

Cc1cccc(C)c1NC1=NCCCS1
not listed: [1] | [11] | [12] | [17] | [18]
inactive: all other assays above

C1CS1
active: [17] 19.8 µM
not listed: [1] | [13] | [14] | [15] | [16]
inactive: all other assays above

CCOP(=S)(S)OCC
active: [5] 33.4 µM
not listed: [3] | [10] | [13] | [14] | [15] | [16]
inactive: all other assays above

O=C(O)CCCOc1ccc(Cl)cc1Cl
not listed: [1] | [5] | [14] | [15] | [17] | [18]
inactive: all other assays above

NNCCO
not listed: [10] | [11] | [12] | [13] | [14] | [15] | [16]
inactive: all other assays above

CCCCCBr
inactive: [1] | [2] | [3] | [4] | [5] | [6] | [7] | [11] | [8] | [9]

CCCC[N+]1(C)[C@@H]2CC(OC(=O)[C@H](CO)c3ccccc3)C[C@H]1[C@@H]1O[C@@H]12 (some centres not stated)
inactive: [1] | [4] | [5] | [6] | [7] | [12] | [8] | [9]

CCCCC(CC)CO[N+](=O)[O-] (configuration not stated)
inactive: [1] | [2] | [3] | [4] | [5] | [6] | [7] | [8] | [9]

O=C(CCl)CCl
inactive: [1] | [4] | [5] | [6] | [7] | [8] | [9]

Nc1ccccc1C(=O)OCC(O)CO (configuration not stated)
inactive: [1] | [2] | [3] | [4] | [5] | [6] | [7] | [11] | [8] | [9]

O=P(OCC(Br)CBr)(OCC(Br)CBr)OCC(Br)CBr (configuration not stated)
active: [4] 49.2 µM and 51.7 µM
inactive: [1] | [2] | [3] | [5] | [12] | [8] | [9]

C[C@@H]1C[C@@H]([C@H](O)CC2CC(=O)NC(=O)C2)C(=O)[C@@H](C)C1
inactive: [1] | [5] | [8] | [18] | [9]
active: [4] 430 nM and 154 nM and 266 nM | [6] 0.969 µM | [7] 765 nM and 611 nM | [17] 682 nM and 433 nM and 531 nM

O=C=NC1CCCCC1
active: [3] 1.94 µM
not listed: [10] | [11] | [12] | [13] | [14] | [15] | [16]
inactive: all other assays above
